From PubChem BioAssay (NCATS)
A number with no mark means an inactive call. Calls follow the shape of the dose curve; as a rule, active = well fitted inhibition curve with a large enough effect; inconclusive = small, poorly fitted or top-dose-only effect; inactive = flat fitted curve, though single readings scatter.

What follows are compounds tested on Nanoluciferase (engineered Oplophorus gracilirostris luciferase) (assay: Primary Nanoluciferase (NLuc) qHTS assay for identification of artifact compounds. (AID 1845222;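 also: NLuc secreted into diluted conditioned medium of S16 cells; 0% = DMSO and -100% = no enzyme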)). Settings: NLuc-conditioned medium, Nano-Glo luminescence, 5 min; series mostly up to 54.1 µM; activity, negative = inhibition: at the top concentration.
Outline: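 S16 cell supernatant NLuc, 1:55; cpds qHTS; 15 min RT dark; Nano-Glo substrate 1:100, 5 min; luminescence; Hill fit of % inhibition.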

Going from `COC1=CC(=O)O[C@@H](CCc2ccccc2)C1` to `CN1CCCC1CCOC(c1cc2nccc(C(=O)O)c2[nH]1)c1ccccc1Cl` (stereo not given), the “activity, negative = inhibition” value falls from 0.179% to 0.0202%.

Going from `CN1C(=O)N(c2ccc(C#N)c(C(F)(F)F)c2)C(=O)[C@]1(CO)c1ccccc1` to `O=C(O)c1ccnc2cc(C(OCCN3CCCCC3)c3ccccc3Cl)[nH]c12` (stereo not given), the “activity, negative = inhibition” value rises from -6.58% to 0.148%.

For `COc1cc(C)[nH]c(=O)c1CNC(=O)c1c(C)n([C@H](C)C2CCOCC2)c2ccccc12`, the “activity, negative = inhibition” value was -0.213%.

First: CCCCCCn1c(=O)c(C(=O)Nc2ccc(C(=O)OCCC)cc2)c(O)c2ccccc21
Second: COC1CC(OC2CCC3(C)C(=CCC4C3CCC3(C)C(C(C)OC5OC(COC6OC(CO)C(O)C(O)C6O)C(O)C(O)C5O)CCC43O)C2)OC(C)C1OC1OC(C)C(O)C(OC)C1O (stereo not given)
The activity, negative = inhibition of the first is lower: 1.06% [at 11.6 µM] for the first, 2.42% [at 11.6 µM] for the second.

First: CO[C@@H]1[C@H](O)[C@@H](O[C@@H]2C[C@H]3CC[C@@H]4C(CC[C@]5(C)[C@@H](C6=CC(=O)OC6)CC[C@]45O)[C@@]3(C)[C@H](O)C2)O[C@H](C)[C@@H]1O[C@@H]1O[C@H](CO)[C@@H](O)[C@H](O)[C@H]1O (stereo not given in full)
Second: COC1CC(O[C@H]2CC[C@]3(C=O)C4CC[C@]5(C)[C@@H](C6=CC(=O)OC6)CC[C@]5(O)[C@@H]4CC[C@]3(O)C2)OC(C)C1O[C@@H]1O[C@H](CO)[C@@H](O)[C@H](O)[C@H]1O (stereo not given in full)
The “activity, negative = inhibition” value of the first is higher: 4.7% [at 25.7 µM] for the first, 2.35% [at 25.7 µM] for the second.

`CO[C@H]1[C@H](O)[C@H](O[C@H]2CC[C@]3(C)C4CC[C@]5(C)[C@H](C6=CC(=O)OC6)CC[C@]5(O)C4CC[C@@H]3C2)O[C@@H](C)[C@@H]1O` (stereo not given in full) was tested, and the “activity, negative = inhibition” value was -0.235% [at 25.7 µM].
